Results reported in PubChem BioAssay (NCI).
Where “and” joins values, the source holds several entries; their conditions need not be identical. Equal values may be shown once. This is part of a sample that, as a whole, favours compounds with a hit. Of some 83,000 tested, about 20% had one in any assay.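 Single-concentration screen, 48 h exposure, 96-well plates. Endpoint: percent growth. Below 10 = active.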 Calls of active or inactive are those of the source.

Assays:
Assay in all cases: NCI-60 one-dose screen, 48 h (100 = growth as untreated, 0 = no growth, -100 = all killed)
Conditions in all cases: 10 µM unless noted
DU-145 prostate = system: DU-145 prostate
K-562 leukemia = system: K-562 leukemia
MALME-3M melanoma = system: MALME-3M melanoma
MDA-MB-231 breast = system: MDA-MB-231 breast
RXF 393 renal = system: RXF 393 renal
SF-268 CNS = system: SF-268 CNS
SF-295 CNS = system: SF-295 CNS
SF-539 CNS = system: SF-539 CNS
UACC-257 melanoma = system: UACC-257 melanoma
M14 melanoma = system: M14 melanoma
HCT-15 colon = system: HCT-15 colon
HT29 colon = system: HT29 colon
SNB-19 CNS = system: SNB-19 CNS
U251 CNS = system: U251 CNS
PC-3 prostate = system: PC-3 prostate
SK-MEL-5 melanoma = system: SK-MEL-5 melanoma
UACC-62 melanoma = system: UACC-62 melanoma
LOX IMVI melanoma = system: LOX IMVI melanoma
SK-MEL-28 melanoma = system: SK-MEL-28 melanoma
SNB-75 CNS = system: SNB-75 CNS

Compound	growth (DU-145 prostate)	growth (K-562 leukemia)	growth (MALME-3M melanoma)	growth (MDA-MB-231 breast)	growth (RXF 393 renal)	growth (SF-268 CNS)	growth (SF-295 CNS)	growth (SF-539 CNS)	growth (UACC-257 melanoma)	growth (M14 melanoma)	growth (HCT-15 colon)	growth (HT29 colon)	growth (SNB-19 CNS)	growth (U251 CNS)	growth (PC-3 prostate)	growth (SK-MEL-5 melanoma)	growth (UACC-62 melanoma)	growth (LOX IMVI melanoma)	growth (SK-MEL-28 melanoma)	growth (SNB-75 CNS)
CCOc1ccc(Nc2c3ccccc3nc3ccccc23)cc1	104% (inactive) and 23.1% (inactive) and 35.2% (inactive)	81.3% (inactive) and 6.44% (active) and 3.81% (active)	99% (inactive) and 5.36% (active) and 13.2% (inactive)	94.2% (inactive) and 45.9% (inactive) and 48.4% (inactive)	83.7% (inactive) and -4.09% (active) and 10% (active)	108% (inactive) and 34.7% (inactive) and 45.7% (inactive)	65.7% (inactive) and 28.8% (inactive) and 17.1% (inactive)	94.5% (inactive) and 17.9% (inactive) and 11% (inactive)	96% (inactive) and 24.7% (inactive) and 44.7% (inactive)	95% (inactive) and 19.4% (inactive) and 40.4% (inactive)	91.1% (inactive) and 17.4% (inactive) and 22% (inactive)	98% (inactive) and 4.3% (active) and 10.5% (inactive)	91.1% (inactive) and 44.3% (inactive) and 35.2% (inactive)	86% (inactive) and 21.4% (inactive) and 28.1% (inactive)	90.6% (inactive) and 25.6% (inactive) and 39.5% (inactive)	80.6% (inactive) and -65.9% (active) and 0.799% (active)	84.8% (inactive) and 18.9% (inactive) and 31.8% (inactive)	94.5% (inactive) and 3.66% (active) and 11.5% (inactive)	106% (inactive) and 46.8% (inactive) and 66.1% (inactive)	
O=C(O)CN(CCN(CC(=O)O)CC(=O)O)CCN(CC(=O)O)CC(=O)O	-12.6% (active) and 114% (inactive) and 106% (inactive)	4.41% (active) and 114% (inactive) and 103% (inactive)	-4.09% (active) and 112% (inactive) and 102% (inactive)	35.8% (inactive) and 100% (inactive) and 90.7% (inactive)	-19.3% (active) and 108% (inactive) and 109% (inactive)	1.46% (active) and 114% (inactive) and 105% (inactive)	-23.9% (active) and 112% (inactive) and 105% (inactive)	-42.7% (active) and 104% (inactive)	0.783% (active) and 105% (inactive) and 102% (inactive)	18.2% (inactive) and 88.8% (inactive) and 102% (inactive)	9.67% (active) and 99.9% (inactive) and 107% (inactive)	2.39% (active) and 108% (inactive) and 94.8% (inactive)	27.6% (inactive) and 101% (inactive) and 98.6% (inactive)		9.35% (active) and 92.8% (inactive) and 93.5% (inactive)	3.74% (active) and 103% (inactive) and 106% (inactive)	8.73% (active) and 95.6% (inactive) and 101% (inactive)	-31.4% (active) and 101% (inactive) and 106% (inactive)	24% (inactive) and 105% (inactive) and 99.4% (inactive)	9.81% (active) and 87.3% (inactive) and 85.8% (inactive)
CC(=O)c1ccccc1O	112% (inactive) and 107% (inactive) and 116% (inactive)	94.9% (inactive) and 95% (inactive) and 107% (inactive)	101% (inactive) and 95% (inactive) and 114% (inactive)	108% (inactive) and 99.3% (inactive) and 110% (inactive)	101% (inactive) and 117% (inactive) and 129% (inactive)	108% (inactive) and 99.6% (inactive) and 113% (inactive)	108% (inactive) and 101% (inactive) and 105% (inactive)	95.3% (inactive) and 103% (inactive) and 141% (inactive)	109% (inactive) and 89.4% (inactive) and 96.1% (inactive)	104% (inactive) and 98.3% (inactive) and 100% (inactive)	112% (inactive) and 105% (inactive) and 223% (inactive)	107% (inactive) and 99.2% (inactive) and 111% (inactive)	102% (inactive) and 105% (inactive) and 94.1% (inactive)	108% (inactive) and 98.7% (inactive) and 104% (inactive)	102% (inactive) and 83.5% (inactive) and 91.7% (inactive)	100% (inactive) and 102% (inactive)	101% (inactive) and 105% (inactive)	100% (inactive) and 92.7% (inactive) and 103% (inactive)	103% (inactive) and 91.7% (inactive) and 109% (inactive)	
Cc1cc(-c2ccc(NS(=O)(=O)c3ccccc3)c(C)c2)ccc1NS(=O)(=O)c1ccccc1	93.8% (inactive) and 94.7% (inactive)	62.7% (inactive) and 65.9% (inactive)	79.6% (inactive) and 120% (inactive)	70.1% (inactive) and 74.5% (inactive)	70.1% (inactive) and 119% (inactive)	91.5% (inactive) and 106% (inactive)	58.1% (inactive) and 99.4% (inactive)	108% (inactive) and 95.9% (inactive)	93.6% (inactive) and 110% (inactive)	87.4% (inactive) and 99% (inactive)	84.8% (inactive) and 84.9% (inactive)	74.2% (inactive) and 99.7% (inactive)	91.4% (inactive) and 101% (inactive)		63.1% (inactive) and 78.7% (inactive)	87.2% (inactive)	55.8% (inactive) and 63.5% (inactive)	84% (inactive) and 75% (inactive)	92.2% (inactive) and 109% (inactive)	72.6% (inactive) and 105% (inactive)
Cc1ccc2nc3c(nc2c1)-c1cccc2cccc-3c12	86.4% (inactive)	97.5% (inactive)	124% (inactive)	75.8% (inactive)	85.2% (inactive)	89.2% (inactive)	102% (inactive)	85.4% (inactive)	106% (inactive)	102% (inactive)	75.1% (inactive)	80.3% (inactive)	100% (inactive)		87.4% (inactive)	62.7% (inactive)	79.6% (inactive)	82.6% (inactive)	102% (inactive)	94.9% (inactive)
COc1cc2c(Nc3ccc(Cl)c(Cl)c3F)ncnc2cc1OCC1C[C@@H]2CN(C)C[C@@H]2C1 (stereo partly drawn)	-83.6% (active) and 25.4% (inactive)	-39.5% (active) and -0.692% (active)	-93.5% (active) and -34.7% (active)	-87.5% (active) and -9.5% (active)	-95.2% (active) and -65.2% (active)	-70.2% (active) and 24% (inactive)	-93.6% (active) and -55.7% (active)	-93.9% (active) and 17.5% (inactive)	-87.8% (active) and -64% (active)	-71.1% (active) and -62.8% (active)	-89.2% (active) and -0.559% (active)	-90.2% (active) and -11.5% (active)	-93.5% (active) and 32.1% (inactive)	-97.6% (active) and 13% (inactive)	-57.1% (active) and 15.6% (inactive)	-97.6% (active) and -97.4% (active)	-86.3% (active) and -27.8% (active)	-92% (active) and -92.9% (active)	-96.3% (active) and -63.1% (active)	
CC1CCCc2sc3nc(NNC(=O)c4cnccn4)n(-c4ccccc4)c(=O)c3c21 (stereo not drawn)	12.2% (inactive) and 12.9% (inactive)	14.2% (inactive) and 13.4% (inactive)	15.9% (inactive) and 11.2% (inactive)	28.9% (inactive) and 25.5% (inactive)	11.2% (inactive) and -15.9% (active)	14.5% (inactive) and 5.5% (active)	22.7% (inactive) and 11.3% (inactive)	6.89% (active) and 6.17% (active)	-7.57% (active) and -18.3% (active)	7.99% (active) and -2.42% (active)	26.4% (inactive) and 24.6% (inactive)	22.4% (inactive) and 26.2% (inactive)		4.39% (active) and 8.03% (active)	30% (inactive) and 27.4% (inactive)	-38.3% (active) and -65.9% (active)	-33.9% (active) and -8.57% (active)	0.839% (active) and 2.01% (active)	11.7% (inactive) and 27.4% (inactive)	36.4% (inactive) and 2.93% (active)
